# Columns and labels:
# Experiment in all cases: DAPPL (digital affinity profiling via proximity ligation, sequencing); 10 mM Tris-HCl pH 7.5, 50 mM NaCl, 1 mM DTT, 4% glycerol, room temperature, 30 min; GST-TFs on glutathione beads, 16-mer random dsDNA library, 0.1% formaldehyde crosslink after washing; high values mean tight binding
# Details in all cases: protein: recombinant; tags: N-terminal GST; dsDNA, one strand shown
# FLI1 = target: T1, FLI1 (Homo sapiens, UniProt Q01543 1-452)
# T1 sequence: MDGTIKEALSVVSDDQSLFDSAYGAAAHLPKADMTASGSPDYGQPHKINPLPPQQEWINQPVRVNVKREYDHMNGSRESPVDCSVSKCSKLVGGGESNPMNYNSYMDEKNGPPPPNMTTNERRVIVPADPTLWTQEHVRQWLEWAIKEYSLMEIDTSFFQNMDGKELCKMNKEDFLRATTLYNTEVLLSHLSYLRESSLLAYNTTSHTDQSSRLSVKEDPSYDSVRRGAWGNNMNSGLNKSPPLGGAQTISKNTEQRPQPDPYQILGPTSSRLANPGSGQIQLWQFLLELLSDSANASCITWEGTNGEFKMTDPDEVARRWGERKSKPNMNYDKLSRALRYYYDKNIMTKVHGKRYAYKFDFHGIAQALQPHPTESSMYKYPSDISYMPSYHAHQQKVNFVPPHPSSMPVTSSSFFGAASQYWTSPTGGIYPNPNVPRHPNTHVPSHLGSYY
# Outline: (§1)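 A tag-only sample was pooled with DNA-barcoded human transcription factors that had been expressed in yeast as GST fusions and captured on glutathione beads. The pools were incubated for 30 min at room temperature with 200 nmole of a random double-stranded 16-mer DNA library in Tris/NaCl/DTT/glycerol buffer, then washed, crosslinked with 0.1% formaldehyde, proximity-ligated (BsaI/T4 ligase, 1 h, 37 °C), PCR-amplified and sequenced on an Illumina NextSeq500. Binding signal is each hexamer's read frequency for a factor divided by its frequency for the tag-only sample.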
# ELK1 = target: T2, ELK1 (Homo sapiens, UniProt P19419 1-428)
# T2 sequence: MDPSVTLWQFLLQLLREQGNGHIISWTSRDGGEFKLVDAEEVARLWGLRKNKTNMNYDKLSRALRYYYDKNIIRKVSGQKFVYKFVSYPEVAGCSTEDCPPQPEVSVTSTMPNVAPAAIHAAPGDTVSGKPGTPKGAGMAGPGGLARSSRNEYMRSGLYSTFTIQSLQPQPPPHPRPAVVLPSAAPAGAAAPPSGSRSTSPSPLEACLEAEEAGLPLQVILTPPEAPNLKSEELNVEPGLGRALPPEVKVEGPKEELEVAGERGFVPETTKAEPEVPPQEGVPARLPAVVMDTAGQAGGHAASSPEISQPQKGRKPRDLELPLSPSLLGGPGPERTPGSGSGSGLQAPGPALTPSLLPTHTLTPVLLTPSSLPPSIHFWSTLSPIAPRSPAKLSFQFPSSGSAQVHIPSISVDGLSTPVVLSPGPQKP
# Outline: as §1
# GABPA = target: T3, GABPA (Homo sapiens, UniProt Q06546 1-454)
# T3 sequence: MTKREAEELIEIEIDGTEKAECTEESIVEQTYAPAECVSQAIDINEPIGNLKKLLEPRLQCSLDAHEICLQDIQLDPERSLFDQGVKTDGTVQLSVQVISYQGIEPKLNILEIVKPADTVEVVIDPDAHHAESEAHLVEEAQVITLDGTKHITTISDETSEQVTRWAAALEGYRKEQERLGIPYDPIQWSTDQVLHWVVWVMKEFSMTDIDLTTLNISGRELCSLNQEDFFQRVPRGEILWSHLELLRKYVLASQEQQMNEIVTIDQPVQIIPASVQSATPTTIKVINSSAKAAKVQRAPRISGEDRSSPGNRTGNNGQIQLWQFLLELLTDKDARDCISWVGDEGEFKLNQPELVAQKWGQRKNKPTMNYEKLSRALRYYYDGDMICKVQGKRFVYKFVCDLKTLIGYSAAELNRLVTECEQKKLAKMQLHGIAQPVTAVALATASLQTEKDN
# Outline: as §1
# ERG = target: T4, ERG (Homo sapiens, UniProt P11308 1-479)
# T4 sequence: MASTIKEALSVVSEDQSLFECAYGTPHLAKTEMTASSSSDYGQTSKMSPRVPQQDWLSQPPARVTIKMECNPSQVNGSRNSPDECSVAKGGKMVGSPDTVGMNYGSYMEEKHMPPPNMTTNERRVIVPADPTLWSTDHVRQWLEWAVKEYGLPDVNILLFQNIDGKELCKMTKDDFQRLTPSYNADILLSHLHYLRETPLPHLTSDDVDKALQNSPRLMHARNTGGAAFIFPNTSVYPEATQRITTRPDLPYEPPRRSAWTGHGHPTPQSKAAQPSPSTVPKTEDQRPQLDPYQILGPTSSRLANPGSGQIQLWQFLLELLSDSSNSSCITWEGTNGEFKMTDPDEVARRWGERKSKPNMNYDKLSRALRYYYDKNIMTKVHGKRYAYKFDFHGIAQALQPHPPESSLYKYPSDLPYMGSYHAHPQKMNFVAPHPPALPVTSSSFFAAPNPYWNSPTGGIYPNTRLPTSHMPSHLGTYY
# Outline: as §1
# ELF1 = ELF1 (Homo sapiens, UniProt P32519 1-619)
# Outline: as §1
# EHF = target: T5, EHF (Homo sapiens, UniProt Q9NZC4 1-300)
# T5 sequence: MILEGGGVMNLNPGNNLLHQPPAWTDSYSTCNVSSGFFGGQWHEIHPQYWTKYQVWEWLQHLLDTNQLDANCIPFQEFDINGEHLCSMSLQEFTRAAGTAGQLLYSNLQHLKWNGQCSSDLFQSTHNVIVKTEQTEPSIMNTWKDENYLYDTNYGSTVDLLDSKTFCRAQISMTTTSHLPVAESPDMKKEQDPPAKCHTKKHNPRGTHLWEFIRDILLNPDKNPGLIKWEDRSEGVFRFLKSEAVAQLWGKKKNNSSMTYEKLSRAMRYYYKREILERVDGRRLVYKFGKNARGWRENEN
# Outline: as §1
# SPI1 = SPI1 (Homo sapiens, UniProt P17947 1-270)
# Outline: as §1
# SPIB = SPIB (Homo sapiens, UniProt Q01892 1-262)
# Outline: as §1
# ELK3 = target: T6, ELK3 (Homo sapiens, UniProt P41970 1-407)
# T6 sequence: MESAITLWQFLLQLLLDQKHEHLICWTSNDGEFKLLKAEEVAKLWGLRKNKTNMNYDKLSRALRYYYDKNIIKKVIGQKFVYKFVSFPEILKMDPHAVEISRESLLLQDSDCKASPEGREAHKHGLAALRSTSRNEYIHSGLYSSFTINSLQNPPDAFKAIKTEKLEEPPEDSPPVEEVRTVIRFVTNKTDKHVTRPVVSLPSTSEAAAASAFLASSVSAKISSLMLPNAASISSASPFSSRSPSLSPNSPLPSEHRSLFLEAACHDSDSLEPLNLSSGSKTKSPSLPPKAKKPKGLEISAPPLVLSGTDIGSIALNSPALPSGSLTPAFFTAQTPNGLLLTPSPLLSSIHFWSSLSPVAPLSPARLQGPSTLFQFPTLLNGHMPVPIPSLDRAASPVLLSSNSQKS
# Outline: as §1
# Sequence of ELF1 (P32519 whole entry): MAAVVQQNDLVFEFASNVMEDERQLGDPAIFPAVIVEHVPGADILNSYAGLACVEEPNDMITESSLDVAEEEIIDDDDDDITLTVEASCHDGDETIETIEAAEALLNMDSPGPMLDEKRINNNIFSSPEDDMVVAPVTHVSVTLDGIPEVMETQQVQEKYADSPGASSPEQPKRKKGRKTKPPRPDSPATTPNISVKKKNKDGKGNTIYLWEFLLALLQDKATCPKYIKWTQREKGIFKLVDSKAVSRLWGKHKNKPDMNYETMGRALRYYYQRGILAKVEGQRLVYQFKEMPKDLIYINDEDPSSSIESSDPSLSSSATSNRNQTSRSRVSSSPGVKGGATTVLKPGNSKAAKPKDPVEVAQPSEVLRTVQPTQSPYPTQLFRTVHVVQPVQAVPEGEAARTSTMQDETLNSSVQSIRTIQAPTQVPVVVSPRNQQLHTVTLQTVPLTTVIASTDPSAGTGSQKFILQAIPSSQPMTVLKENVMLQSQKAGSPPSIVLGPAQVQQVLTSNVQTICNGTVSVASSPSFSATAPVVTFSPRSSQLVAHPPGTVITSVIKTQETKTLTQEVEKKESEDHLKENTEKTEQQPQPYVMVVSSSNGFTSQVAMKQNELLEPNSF
# Sequence of SPIB (Q01892 whole entry): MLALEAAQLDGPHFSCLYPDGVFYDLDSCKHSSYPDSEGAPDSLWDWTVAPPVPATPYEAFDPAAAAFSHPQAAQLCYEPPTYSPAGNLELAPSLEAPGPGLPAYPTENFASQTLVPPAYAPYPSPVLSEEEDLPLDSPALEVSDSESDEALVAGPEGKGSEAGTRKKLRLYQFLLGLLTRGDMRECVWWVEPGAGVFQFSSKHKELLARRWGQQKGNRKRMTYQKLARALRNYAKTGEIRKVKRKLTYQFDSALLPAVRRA
sequence,measurement,setting,value
TGCGAA,binding signal,FLI1,"1.21 fold enrichment (6-mer frequency, TF over GST control)"
same,binding signal,ELK1,"1.2 fold enrichment (6-mer frequency, TF over GST control)"
same,binding signal,GABPA,"1.07 fold enrichment (6-mer frequency, TF over GST control)"
same,binding signal,ERG,"1.16 fold enrichment (6-mer frequency, TF over GST control)"
same,binding signal,ELF1,"1.23 fold enrichment (6-mer frequency, TF over GST control)"
same,binding signal,EHF,"1.18 fold enrichment (6-mer frequency, TF over GST control)"
same,binding signal,SPI1,"1.26 fold enrichment (6-mer frequency, TF over GST control)"
same,binding signal,SPIB,"1.22 fold enrichment (6-mer frequency, TF over GST control)"
same,binding signal,ELK3,"1.07 fold enrichment (6-mer frequency, TF over GST control)"

# From publication PMC7862700, “An all-to-all approach to the identification of sequence-specific readers for epigenetic DNA modifications on cytosine”
